# Source: PubChem BioAssay (National Center for Advancing Translational Sciences (NCATS))
# Most compounds without a hit are left out; they make up all but 2.2% or so of the library.
# TrxR1 substrate – is turned over as a substrate by rat TrxR1. AID 588456. O89049. purified TrxR1 substrate turnover, NADPH consumption readout. 390,000 compounds, 0.01% hits. Potency, µM (highest dose often 114 µM), for the others: top-dose activity change, negative = substrate turnover; further: potency means the concentration at half of the fitted maximal effect; on the % scale 0 is the no-effect control and ±100 the full control effect; nearly all actives have a fitted effect of over 50% in size
#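 Rat TrxR1, dispensed at 90 nM, was prereduced with 400 uM NADPH (final) for 5 min at ~22 deg C, then incubated with compound 15 min before 400 uM selenite. A first-read NADPH fluorescence drop versus no-compound background flagged substrates.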
# Giardia killer – Giardia lamblia killing; activity change, % at 7.66 µM, hits read low; 340,000 compounds, 0.15% hits; Giardia lamblia trophozoite viability; in the data active means activity change below about -80%; inconclusive means between about -30% and that limit;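 further: parasites exposed to compound for two days anaerobically before the ATP read; on the % scale 0 is the no-effect control and ±100 the full control effect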
#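 Luminescence from cellular ATP indicates surviving trophozoites (100 cells/well) following 48 hrs anaerobic compound treatment at 37 deg C; signal develops 15-30 min at room temperature.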
# IL-2 act – IL-2 activation; 360,000 compounds, 0.065% hits; IL-2 activation reporter assay, cell-based qHTS; stimulated with anti-CD3/CD4/CD28 beads; in transgenic mouse T cells; activation, % (series mostly up to about 46 µM); in the data active means activation above about 50%; inconclusive means mostly about 30% to 49%; further: 0% is about no effect
#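 Unstimulated transgenic mouse T cells; 60-min compound exposure; bead-based TCR/CD4/CD28 stimulation; 18 h culture, 37 degrees C; dual fluorescence (EGFP, DsRed) plate cytometry.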
# BRCA1 expr up – BRCA1 expression activation; MCF7-BRCA1-FFLuc reporter, luminescence, 48 h; response scale: scaled: vehicle 0%, 10 µM genistein 100%; Potency, µM (highest dose often 46.1 µM), for the others: top-dose activation, actives largely listed as activators; 380,000 compounds, 1.1% hits; further: potency means the concentration at half of the fitted maximal effect; nearly all actives have a fitted effect of over 80% in size
#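 Using MCF7 cells harboring a BRCA1 firefly luciferase reporter, plated 2 h before compound pinning, the screen measured luminescence after 48 h incubation. Responses were normalized to DMSO and 10 microM genistein, then fitted for concentration-effect.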
# rTrxR1 inhibitor – blocks rat thioredoxin reductase 1 | 390,000 compounds, 1% hits | recombinant rTrxR1, NADPH fluorescence consumption, selenite substrate | Potency, µM (top dose mostly 114 µM), for inactives: at the top dose activity change, negative = inhibition, usual class: inhibitors; further: potency means the concentration at half of the fitted maximal effect; on the % scale 0 is the no-effect control and ±100 the full control effect; nearly all actives have a fitted effect of over 65% in size
#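 Rat TrxR1 (90 nM in the dispensed reagent) was pre-reduced with 400 uM NADPH for 5 min at room temperature, then incubated with compound for 15 min. After 400 uM selenite was added, NADPH fluorescence (Ex 340/Em 450 nm) was followed for 8 min.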
# IDH1 R132H inh – blocks human mutant IDH1 R132H enzyme | IDH1-R132H enzyme, NADPH consumption, diaphorase/resazurin fluorescence | Potency, µM (series often up to 76.6 µM), without a hit: at the highest dose activity change, negative = inhibition, usual class: inhibitors | 390,000 compounds, 0.093% hits; further: potency means the concentration at half of the fitted maximal effect; on the % scale 0 is the no-effect control and ±100 the full control effect; nearly all actives have a fitted effect of over 65% in size
# Target sequence (O75874 whole entry R132H, stated change not applied): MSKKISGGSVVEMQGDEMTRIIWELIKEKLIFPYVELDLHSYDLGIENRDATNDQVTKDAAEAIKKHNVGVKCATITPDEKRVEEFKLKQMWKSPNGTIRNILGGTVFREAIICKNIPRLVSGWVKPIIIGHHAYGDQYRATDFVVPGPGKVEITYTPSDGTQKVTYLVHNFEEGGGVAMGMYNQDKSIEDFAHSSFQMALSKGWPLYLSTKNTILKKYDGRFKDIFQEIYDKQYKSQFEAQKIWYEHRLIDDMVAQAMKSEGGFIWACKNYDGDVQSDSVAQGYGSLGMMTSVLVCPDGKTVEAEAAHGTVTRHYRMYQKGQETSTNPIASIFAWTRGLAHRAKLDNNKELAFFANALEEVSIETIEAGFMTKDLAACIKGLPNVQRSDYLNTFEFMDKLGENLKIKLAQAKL
#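 IDH1-R132H (0.5 ug/mL) preincubated 30 min with compound, then NADPH (0.016 mM) and alpha-KG (2 mM) added; 80 min at RT, pH 7.5. Remaining NADPH coupled via diaphorase/resazurin to fluorescence (540/590 nm); concentration-response curves normalized to no-enzyme control.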
# * hit, by the source's call; ? = inconclusive; / = not tested or not shown; [ ] = another dose, or the depositor's remark. Unless noted, the call rests on the fitted dose curve; in most records, active means well fitted curve in the direction sought with a large enough effect; inconclusive means small, poorly fitted or top-dose-only effect, or another doubt; inactive means no such curve, though single readings can be large; an effect the other way counts as inactive or inconclusive.
SMILES,TrxR1 substrate,Giardia killer,IL-2 act,BRCA1 expr up,rTrxR1 inhibitor,IDH1 R132H inh
CN(C)c1ccc(/C=C2/C(=N\O)C3CCN2CC3)cc1,-11%,6,-1,4µM*,-15%,5%
CC(=NCc1ccco1)c1c(O)n(-c2ccccc2C)c(=O)[nH]c1=O,1%[57.1 µM],33,1,-2%,?,5%
CCN(CC)C(=O)c1ccc(NC(=O)c2cccc(F)c2)cc1,4%,-2,2,11µM*,16%,7%
O=c1[nH]c(=S)[nH]c(O)c1/C=C1/C=c2ccccc2=N1,-3%,21,1,-56%,20µM*,-6%
O=C(c1ccc(CS(=O)(=O)c2ccccc2)o1)N1CCC2(CC1)OCCO2,4%[57.1 µM],23,-2,6%,28µM*,1%
COc1nc(NC2CCCCC2)nc(NC(C)(C)C)n1,-5%[57.1 µM],30,-2,?,-12%[57.1 µM],2%
O=C(CN1CCOCC1)c1cccc2ccccc12,-3%,-2,2,-3%,18µM*,8%
CC(C)(O)[C@@H]1C2OC(=O)[C@@H]1[C@]1(O)C[C@H]3O[C@]34C(=O)O[C@H]2[C@]14C (tested in a mixture with another compound),9%[57.1 µM],/,/,/,19%[57.1 µM],/
CN1C(=O)C(=Cc2ccccc2OCc2ccccc2Cl)C(=O)N(C)C1=O,7%[57.1 µM],-12,1,-19%,?,-4%
COc1cccc(C(=O)C2CCCN(Cc3ccc(F)cc3)C2)c1 (stereo not given),5%,-11,-2,-39%,30%,-2%
NC(N)=NCCC[C@H](N)C(=O)O,9%[57.1 µM],/,/,/,16%[57.1 µM],/
CC1=CC2OC3CC4OC(=O)C=CC=CC(C(C)O)OCC(O)C(C)CC(=O)OCC2(CC1O)C4(C)C31CO1 (stereo not given),1%,?,-1,?,45µM*,0%
Cc1nn(Cc2ccccc2)c(C)c1C=C1C(=O)NC(=O)NC1=O,-12%,41,0,-5%,35µM*,-3%
NC(N)=Nc1ccc2[nH]c3c(c2c1)C[C@@]1(O)[C@H]2Cc4ccc(O)c5c4[C@@]1(CCN2CC1CC1)[C@H]3O5,20%[57.1 µM],-14,-1,-14%,27µM*,-9%
CN1C(=O)C(=Cc2ccccc2OS(=O)(=O)c2ccccc2)C(=O)N(C)C1=O,-2%,21,-3,4%,28µM*,18%
O=C(O)COc1ccc(Cl)cc1Cl,1%,6,-4,1%,9%,0%
Cc1ccc2c(c1)cc(C(=O)Nc1ccccc1C)n2C,30%,/,/,/,25%,/
COc1ccc(/C=C2/C(=O)NC(=O)N(c3ccccc3)C2=O)cc1CN1C(=O)c2ccccc2C1=O,3%,-6,-4,-1%,25µM*,0%
O=C1NC(=O)N(c2ccccc2)C(=O)/C1=C/c1ccoc1,-4%[57.1 µM],36,0,-17%,?,-10%
O=C1CCN(C(=O)Cc2ccccc2[N+](=O)[O-])CC1,3%,5,-1,34%,11%,1%
O=c1[nH]c(=S)n(-c2ccc(Cl)cc2)c(O)c1C=Nc1ccc(N2CCOCC2)cc1,-11%,-4,-1,4%,-24%,4%
C/C(=N\Nc1cccc2ccccc12)c1c(O)n(Cc2ccccc2)c(=O)[nH]c1=O,3%,-11,0,-66%,45µM*,5%
CC1=C/C(=N\NC(=S)NCCc2ccccc2)CC(C)(C)C1,-10%,-11,7,11µM*,-12%,0%
NC(N)=S,6%,4,0,24%,2%,31%
Cc1ccc(N2C(=O)/C(=C/c3ccc(CN(CCC#N)S(C)(=O)=O)o3)C(=O)NC2=S)cc1,2%,-4,-2,1%,10µM*,-2%
SMILES,TrxR1 substrate,Giardia killer,IL-2 act,BRCA1 expr up,rTrxR1 inhibitor,IDH1 R132H inh
Cc1ccc(NC(=O)Nc2cc3c(cc2N2CCCCC2)n(C)c(=O)n3C)cc1Cl,1%,/,/,-55%,-1%,28µM*
O=C(Nc1nccs1)C(Cl)(Cl)Cl,9%[57.1 µM],12,0,10%,18%[57.1 µM],11%
Cc1ccc(OCCOc2cccc(C=C3C(=O)NC(=O)NC3=O)c2)cc1,-5%[57.1 µM],-1,1,?,?,-4%
Cc1cc(/C=C2\C(=O)NC(=O)N(c3cccc(Br)c3)C2=O)c(C)n1C,-8%,-18,68*,-35%,-5%,6%
Cc1cccc(OCCn2cccc2/C=C2/C(=O)NC(=O)N(Cc3ccco3)C2=O)c1,-4%,-7,0,8%,35µM*,-16%
CC1=CC2/C=C(\C)CCC(O)C(O)/C=C/C(=O)C23C(=O)NC(CC(C)C)C3C1C (stereo not given),12%[57.1 µM],-28,-4,-89%,16µM*,4%
CCN1/C(=C\C=C\C2=[N+](CC)c3ccccc3C2(C)C)C(C)(C)c2ccccc21,5%,-8,-1,-94%,-1%,35µM*
O=[N+]([O-])c1ccc2c(c1)Cc1cc(O)ccc1-2,-5%,-12,-3,26%,3%,-1%
Cc1cc(C(=O)CS(=O)(=O)c2ccc(F)cc2)cc(C)c1OC(=O)N(C)C,8%[57.1 µM],-3,1,4µM*,-14%[57.1 µM],3%
Cc1ccc(C(c2nnnn2Cc2ccccc2)N2CC=C(c3ccc(F)cc3)CC2)cc1 (stereo not given),6%,-90*,1,-35%,9%,6%
COCCCNC(=O)c1c(NC(=O)c2ccccc2)n(Cc2ccccc2)c2nc3ccccc3nc12,61%,-3,68*,8%,28%,8%
CCN1C(=O)C(=C/C=C/c2ccco2)C(=O)N(CC)C1=S,-1%,6,-5,-32%,4.5µM*,-28%
CC(=O)c1ccc(NC(=O)CSc2nc(=O)cc(N)n2-c2ccccc2)cc1,-3%,2,-2,10µM*,9%,6%
O=C1NC(=O)N(Cc2ccc(F)cc2)C(=O)/C1=C\c1ccc([N+](=O)[O-])s1,-11%,-8,3,-7%,40µM*,7%
CN(C)c1ccc(/C=C2/C(=O)NC(=O)N(Cc3ccco3)C2=O)cc1,-15%,26,2,-12%,50µM*,-1%
COc1ccc2c(c1)CCC1C2CC[C@@]2(C)C1CC[C@@H]2NCCCCCCN1C(=O)C=CC1=O (stereo not given in full),8%[57.1 µM],/,/,/,?,/
O=C(CN1CCCC2CCCCC21)c1ccc(I)cc1 (stereo not given),1%,/,/,/,-31%,/
CCOc1ccc(-n2c(/C=C/c3ccccc3)nc3ccccc3c2=O)cc1,-5%[57.1 µM],/,/,/,-3%[57.1 µM],-3%
C[Se]C[C@H](N)C(=O)O,10%[57.1 µM],/,/,/,?,/
